# Laboratory results as given in the supplement of paper PMC10127200.
# Where a name gives a salt, the structure may show the parent alone.
# Legend:
# Experiment in all cases: Euclidean distance of Cell Painting phenotypic profile (signed KS, 77 features) to DMSO centroid (dimensionless distance); 5 or 10 uM (library dependent); higher = stronger phenotypic change vs DMSO (phenoactivity)
# Details in all cases: 48 h
# [1] = system: 786-O
# Summary of the method: (§1)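 Phenoactivity is defined as the Euclidean distance from a compound profile to the median vehicle profile. Each profile comprised 77 Harmony features, scored as signed Kolmogorov-Smirnov statistics versus same-plate vehicle wells, then plate-position corrected, correlation-weighted and replicate-averaged at the top dose. Five cancer lines and one healthy fibroblast line were exposed to library compounds for 48 h at 10 or 5 uM (0.1% DMSO final).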
# [2] = system: A549
# Summary of the method: as §1
# [3] = system: DU145
# Summary of the method: as §1
# [4] = system: FB
# Summary of the method: as §1
# [5] = system: HEPG2
# Summary of the method: as §1
# [6] = system: OVCAR4
# Summary of the method: as §1
SMILES,Euclidean distance [1],Euclidean distance [2],Euclidean distance [3],Euclidean distance [4],Euclidean distance [5],Euclidean distance [6]
NC(=O)/N=N/C(N)=O [Azodicarbonamide],1.07,0.533,1.15,0.879,1.28,1.14
CCCCN(Cc1ccc(C(=O)NO)cc1)C(=O)Nc1ccccc1 [Nexturastat A],1.18,1.83,2.03,3.14,1.55,2.05
Cn1cc(C2=C(c3cn(CCCSC(=N)N)c4ccccc34)C(=O)NC2=O)c2ccccc21 [Ro 31-8220 Mesylate],2.7,3.02,2.58,2.92,3.24,2.82
CC(C)CCCC(C)N (configuration not stated) [Octodrine (2-Amino-6-methylheptan)],1.17,0.649,0.851,1.24,1.34,1.4
C1CNCCN1 [Piperazine],1.04,1.08,0.846,1.09,0.402,1.67
COc1cc2nccc(Oc3ccc(NC(=O)NC4CC4)c(Cl)c3)c2cc1C(N)=O [Lenvatinib (E7080)],2.11,0.779,1.02,3.36,1.02,1.33
OCCN1CCN(CC/C=C2/c3ccccc3Sc3ccc(C(F)(F)F)cc32)CC1 [Flupenthixol dihydrochloride],1.63,2.21,1.71,2.52,2.68,2.01
CCC(NC(C)C)C(O)c1ccc(O)c2[nH]c(=O)ccc12 (configuration not stated) [Procaterol HCl],1.23,1.55,0.791,0.891,2.17,1.67
CC1(C)S[C@@H]2[C@H](NC(=O)C(c3ccccc3)S(=O)(=O)O)C(=O)N2[C@H]1C(=O)O (some centres not stated) [Sulbenicillin Sodium],0.75,0.447,1.14,1.28,0.601,1.09
COc1ncc(-c2ccc3nccc(-c4ccnnc4)c3c2)cc1NS(=O)(=O)c1ccc(F)cc1F,4.98,3.16,2.84,3.96,2.53,3.04
CCCCN1CCCC[C@H]1C(=O)Nc1c(C)cccc1C [Levobupivacaine HCl],1.01,1.33,0.6,0.871,0.852,1.49
C[C@@]12C[C@@]3(O)O[C@@H](O1)[C@]1(COC(=O)c4ccccc4)[C@H]3C[C@@]12O[C@@H]1O[C@H](CO)[C@@H](O)[C@H](O)[C@H]1O [Paeoniflorin],1.19,0.375,0.983,0.985,0.474,1.17
